The panel holds about 83,000 compounds, 20% with a hit somewhere; the sample as a whole holds those more often.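 Cells were grown in 96-well plates and exposed to the test compound at a single concentration for 48 hours; results are reported as percent growth, with values below 10 considered active.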 Unmarked numbers belong to inactive results. Active and inactive are the calls of the source.
System: HL-60(TB) leukemia
Experiment: NCI-60 one-dose screen, 48 h (100 = growth as untreated, 0 = no growth, -100 = all killed)
Conditions: 10 µM unless noted

For `NS(=O)(=O)c1ccc(NC(=O)CSc2ccc(-c3ccccc3)nn2)c(Br)c1`, which growth is on record?
Its growth is 99.2%.

With `C=C1CCC2C3(C)COC(c4cccc(F)c4)OC3CCC2(C)C1C/C=C1/C(=O)OCC1O` (stereo not drawn) as the compound, how does the growth read?
Its growth is 4.43% (active).

Which growth does the source give for `NC(=S)Nc1cccc(NC(N)=S)c1` here?
Its growth is 99.1%.

With `Cc1ccc2nc(NC(=O)Nc3cccc(Cl)c3)sc2c1` as the compound, how does the growth read?
The growth was 95.7%.

How did the growth turn out when `O=C(N=Nc1c(O)[nH]c2ccc([N+](=O)[O-])cc12)c1ccc2nc(-c3ccccc3)[nH]c2c1` was run?
The growth was 84.7%.

With `CCOC(=O)C1=C(N)N(c2ccccc2)C2=C(C(=O)CC(C)(C)C2)C1c1cccc(Cl)c1Cl` (stereo not drawn) as the compound, how does the growth read?
Its growth is 46.2%.

How did the growth turn out when `O=C(Nc1cccc(-n2cnc3cc(-c4ccc(O)cc4)ccc32)c1)C1CC1` was run?
Its growth is -16.7% (active).

With `CC(=O)Nc1ccc(-c2cn(-c3cccc(C(=O)Nc4cccc(OC(F)(F)F)c4)c3)nn2)cn1` as the compound, how does the growth read?
The growth was 95.1%.

Which growth does the source give for `Cc1cc(=O)oc2cc(OCCOc3ccc(/C=C/C(=O)Nc4ccccc4N)cc3)ccc12` here?
Its growth is 0.0457% (active).

With `COc1c(F)ccc(C(=O)Nc2ccc3nc(NC(=O)C4CCCN(S(=O)(=O)c5cccc(C(F)(F)F)c5)C4)sc3c2)c1F` (stereo not drawn) as the compound, how does the growth read?
Its growth is 72.1%.

Which growth does the source give for `Cc1ccc(/C(CSc2nnc(-c3c[nH]c4ccccc34)n2-c2ccccc2)=N/O)cc1` here?
The growth was -13.8% (active).

Which growth does the source give for `CC(Nc1ncnc2ccc(-c3ccc4oc(N)nc4c3)cc12)c1ccccc1` (stereo not drawn) here?
Its growth is -71.4% (active).

For `O=C(CNc1nc(-c2ccccc2)cs1)Nc1ccc(Cl)cc1[N+](=O)[O-]`, which growth is on record?
The growth was -15.1% (active).
